{"source": "PubChem BioAssay AID504832", "about": "(National Center for Advancing Translational Sciences (NCATS), 2011)", "note": "Among all 310,000 compounds or so, about 18,000 (5.8%) were called active. Another 22% or so got no clear call; they are omitted. Only a selection was taken, and actives are over-represented in it overall. Unmarked numbers belong to inactive results. The call rests on the fitted dose curve; in most records, active means well fitted inhibition curve with a large enough effect; inconclusive means small, poorly fitted or top-dose-only effect, or another doubt; inactive means no such curve, though single readings can be large or run the other way. On the % scale 0 is the no-effect control and ±100 the full control effect; potency means the concentration at half of the fitted maximal effect.", "data": [{"test": "Primary qHTS for delayed death inhibitors of the malarial parasite plastid, 48 hour incubation", "settings": "P. falciparum luciferase growth in erythrocytes; series mostly up to 28.7 µM; activity change, negative = inhibition: at the top concentration", "procedure,_shortened": "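In quantitative HTS format, infected erythrocytes bearing luciferase-reporter parasites were treated for a single generation at 37 C. Luminescence after adding detection reagent served as the growth measure.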", "values": [{"smiles": "CC1CCN(C(=O)Cn2nnnc2CN2CCOCC2)CC1", "activity change, negative = inhibition": "5.66%"}, {"smiles": "O=C(O)c1ccc(NC(=O)c2ccc(COc3ccc(Cl)cc3)o2)cc1", "activity change, negative = inhibition": "-0.403%"}, {"smiles": "CCN(CC(=O)Nc1c(F)cccc1F)C(=O)C1CCC1", "activity change, negative = inhibition": "-7.11%"}, {"smiles": "O=C(NCc1ccco1)/C(=C\\c1cccc([N+](=O)[O-])c1)NC(=O)c1ccco1", "activity change, negative = inhibition": "9.51%"}, {"smiles": "COc1cc(C(=O)Nn2c(CC(C)C)nc3ccccc3c2=O)cc(OC)c1OC", "activity change, negative = inhibition": "39.7%"}, {"smiles": "CCOc1cc(C2/C(=C(/O)c3ccc(S(=O)(=O)N4CCCCC4)cc3)C(=O)C(=O)N2CCOC)ccc1O", "note": "(stereo not drawn)", "activity change, negative = inhibition": "23.4%"}, {"smiles": "O=C(O)c1c(NC(=O)N2CCCC2)sc2c1CCCC2", "activity change, negative = inhibition": "0.211% [at 0.00184 µM]"}, {"smiles": "CNCC[C@H](Oc1ccc(C(F)(F)F)cc1)c1ccccc1", "Potency": "10.4 µM (active)"}, {"smiles": "C=C1c2c(Cl)ccc(O)c2C(O)=C2C(=O)[C@]3(O)C(O)=C(C(N)=O)C(=O)[C@@H](N(C)C)[C@@H]3[C@@H](O)C12", "note": "(stereo partly drawn)", "Potency": "2.33 µM (active)"}, {"smiles": "Cc1cc(=O)oc2c3c(cc(OCC(=O)NCCC(=O)N[C@@H](C)C(=O)O)c12)OC(C)(C)CC3", "activity change, negative = inhibition": "3.13%"}, {"smiles": "Cc1c(C(C)CCCO)oc(=O)c2c1Oc1c(C)c(C(C)C[C@@H](C)O)oc(=O)c1C2", "note": "(stereo partly drawn)", "activity change, negative = inhibition": "-39.1%"}, {"smiles": "O=C(N/N=C/c1cccnc1)c1cc2ccccc2cc1O", "Potency": "2.94 µM (active)"}, {"smiles": "CC1CCN(C(=O)Cn2cc(C(=O)c3ccco3)c3ccccc32)CC1", "Potency": "9.28 µM (active)"}, {"smiles": "Cc1ccc(S(=O)(=O)CC(=O)Nc2sc(C)c(C)c2C(N)=O)cc1", "activity change, negative = inhibition": "1.71%"}, {"smiles": "O=C(/C=C/c1cccc([N+](=O)[O-])c1)N1CCN(Cc2ccccc2)CC1", "activity change, negative = inhibition": "-22.8%"}, {"smiles": "CCN(CC)C(=O)Oc1ccc(Br)cc1C(=O)Nc1ccc(F)c(Cl)c1", "Potency": "9.28 µM (active)"}, {"smiles": "Cc1ccc(C(=O)N/C(=C/c2cccs2)C(=O)N2CCCCC2)cc1", "activity change, negative = inhibition": "11.9%"}, {"smiles": "O=C1CCCC2=C1C(c1cccs1)CC(=O)N2c1ccc(F)cc1", "note": "(stereo not drawn)", "activity change, negative = inhibition": "-13.5%"}, {"smiles": "CCCCCCCCC(=O)NCCOc1ccccc1", "activity change, negative = inhibition": "13%"}, {"smiles": "Cc1ccc(C(=O)N/C(=C\\c2cn(C)c3ccccc23)C(=O)N2CCN(C)CC2)cc1", "activity change, negative = inhibition": "-20%"}, {"smiles": "CCOC(=O)C1=C(C)NC(C)=C(C(=O)OCC)C1c1ccccn1", "activity change, negative = inhibition": "-9.2%"}, {"smiles": "COc1ccc(N2CCN(S(=O)(=O)c3cc(Br)cnc3N)CC2)cc1", "activity change, negative = inhibition": "-0.159%"}, {"smiles": "CCCCOC(=O)Nc1nnc(CC(=O)NCc2ccccc2)s1", "activity change, negative = inhibition": "1.81%"}, {"smiles": "COc1ccc(C(=O)COC(=O)Cn2cnc3c2c(=O)n(C)c(=O)n3C)c(OC)c1", "activity change, negative = inhibition": "41.3%"}, {"smiles": "CCOC(=O)c1nnn(-c2nonc2-n2cccc2)c1CN1CCC(C(=O)OCC)CC1", "Potency": "0.185 µM (active)"}, {"smiles": "COC(=O)c1ccc(NC(=O)c2cc(Cl)ccc2OC)cc1", "activity change, negative = inhibition": "-5.41% [at 5.75 µM]"}, {"smiles": "CCOC(=O)c1cc2c(n(-c3ccc(C)cc3)c1=O)CCCC2=O", "activity change, negative = inhibition": "-0.459%"}, {"smiles": "COc1cc2cc(C(=O)N/N=C/c3cccc(OC)c3OC)[nH]c2cc1OC", "activity change, negative = inhibition": "-25.8%"}]}]}
